According to PubChem BioAssay (NCI):
About 83,000 compounds went through this panel and 20% of them were active in at least one assay; those are over-represented in the sample as a whole.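 A percent growth of 40 corresponds to 60% growth inhibition; 0 means no net growth; -100 means all cells died. Active threshold: below 10.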 Values without a mark were called inactive. Activity calls are given as the source filed them.

Assays:
Test in all cases: NCI-60 one-dose screen, 48 h (100 = growth as untreated, 0 = no growth, -100 = all killed)
Settings in all cases: 10 µM unless noted
[1] = tested on: SR leukemia
[2] = tested on: RPMI-8226 leukemia
[3] = tested on: OVCAR-8 ovarian
[4] = tested on: OVCAR-5 ovarian
[5] = tested on: OVCAR-4 ovarian
[6] = tested on: SK-OV-3 ovarian
[7] = tested on: IGROV1 ovarian
[8] = tested on: OVCAR-3 ovarian
[9] = tested on: HS 578T breast
[10] = tested on: NCI/ADR-RES ovarian

| Compound | growth [1] | growth [2] | growth [3] | growth [4] | growth [5] | growth [6] | growth [7] | growth [8] | growth [9] | growth [10] |
| --- | --- | --- | --- | --- | --- | --- | --- | --- | --- | --- |
| COc1cc(-c2c(C#N)c(-c3cccs3)nc3c2c(-c2ccccc2)nn3-c2ccccc2)ccc1O | 60.5% | 94.3% | 84.2% | 95.4% | 83.5% | 82.7% | 91.3% | 101% | 78.6% | 88.9% |
| Cc1ccc(-c2nc([P+](c3ccccc3)(c3ccccc3)c3ccccc3)c(N3CCOCC3)o2)cc1 | 5.72% (active) | -24.2% (active) | 3.78% (active) | 18.9% | 12.3% | -43.9% (active) | 1.46% (active) | -0.275% (active) | 16.8% | 86% |
| COC(=O)[C@]12CC[C@@H](C)[C@H](C)[C@@H]1C1=CC(=O)[C@@H]3[C@@]4(C)C[C@@H](OC(C)=O)[C@H](OC(C)=O)[C@@](C)(COC(C)=O)[C@@H]4C(=O)C[C@@]3(C)[C@]1(C)CC2 | 29.1% | 3.4% (active) | 10.4% | 84.4% | 60.4% | 76.4% | 61.4% | 40.2% | 75.9% | 13.2% |
| CCCNc1nc(N(C)O)nc(N(C)O)n1 | 32.1% | 38.1% | 26.5% | 64% | 19.2% | 45.2% | 36.9% | -10.6% (active) | 71% | 16.9% |
| Cn1cc(-c2csc(-c3cn(CCN)c4ccc(F)cc34)n2)c2cccnc21 | 2.79% (active) | 67.9% | 72.1% | 80.2% | 54.6% | 78% | 39.6% | 84.1% | 77.9% | 78.3% |
| CCN1CCN(C(=O)[C@]23CCC(C)(C)C[C@@H]2C2=CC[C@@H]4[C@@]5(C)C/C(=C/c6ccncc6)C(=O)C(C)(C)[C@@H]5CC[C@@]4(C)[C@]2(C)CC3)CC1 | -29.1% (active) | -32.1% (active) | 7.29% (active) | -20.4% (active) | 6.7% (active) | 16.2% | -9.63% (active) | -85.7% (active) | -23.6% (active) | -49.2% (active) |
| Oc1ccc(Nc2ccccc2)cc1 | 94.2% | 97.5% | 96% | 123% | 70.5% | 97.9% | 101% | 94.2% | 105% | 87.8% |
| COC(=O)[C@]12CC[C@@H](C)[C@H](C)[C@@H]1C1=CC[C@@H]3[C@@]4(C)C[C@@H](OC(C)=O)[C@H](O)[C@@](C)(CO)[C@@H]4[C@H](O)C[C@@]3(C)[C@]1(C)CC2 | -45.7% (active) | -29.4% (active) | -60.9% (active) | -78.2% (active) | -79.6% (active) | -95.4% (active) | -58.8% (active) | -85% (active) | -50.5% (active) | -67.6% (active) |
| CCCCC[C@H]1C/C=C2/C(=O)C(Cl)=C[C@@H]2C/C=C\CCCC(=O)O1 | 2.6% (active) | -23.5% (active) | -19.1% (active) | -64.9% (active) | 16.3% | -15.2% (active) | -61% (active) | -89.5% (active) | 29.7% | 12.1% |
| C=C1C(=O)O[C@H]2[C@H]1CC/C(COC(=O)NCCc1c[nH]c3ccccc13)=C\CC[C@@]1(C)O[C@@H]21 | 0.79% (active) | -25.7% (active) | 36.4% | 56.6% | 38.4% | 89.1% | -16.6% (active) | -65.6% (active) | 81% | 65.9% |
| COc1cc2c(cc1-c1c(C)noc1C)ncc1nc(C3CCC(F)(F)CC3)n([C@@H](C)COC(F)F)c12 | 24.7% | 17.3% | 46.1% | 61.9% | 43.2% | 7.59% (active) | 48.9% | 39% | 8.57% (active) | 40.8% |
| COc1cc2c(cc1-c1c(C)noc1C)ncc1nc(C3CCCCC3)n([C@@H](C)COC(F)F)c12 | 14.5% | 13.3% | 39.1% | 76.6% | 41.8% | 4.85% (active) | 43.8% | 35.6% | 14.3% | 37% |
| C=C(C)[C@@H]1CC[C@]2(C=O)CC[C@]3(C)[C@H](CC[C@@H]4[C@@]5(C)C/C(=C/c6cccnc6)C(=O)C(C)(C)[C@@H]5CC[C@]43C)[C@@H]12 | 40.6% | 35.5% | 63.5% | 128% | 64.6% | 117% | -31.2% (active) | 74.3% | 87.4% | 78.5% |
| CN(C)c1ccc(C(=O)c2ccc(N(C)C)c(N)c2)cc1N | 7.86% (active) | 60.4% | 41.6% | 75.7% | 47% | 24.6% | 72.8% | -31% (active) | 7.6% (active) | -14% (active) |
| O=S(=O)(NCCNc1cc(-c2cn(-c3ccccc3)nc2-c2cccc(O)c2)ccn1)c1ccc(F)cc1 | -5.97% (active) | 9.5% (active) | 23.7% | 62.9% | 41.3% | 46.4% | 46.2% | 35.8% | 15.7% | 17.9% |
| c1cnc2[nH]cc(-c3csc(-c4cn(CCCN5CCCCC5)c5ccccc45)n3)c2c1 | -31.4% (active) | -26.8% (active) | 69.7% | 92.5% | 75.7% | 94.2% | 34.6% | 60.4% | 73.3% | 68.1% |
| COc1cccc(-c2nn(-c3ccccc3)cc2-c2ccnc(NCCCNS(=O)(=O)c3ccc(Cl)cc3)c2)c1 | 7.26% (active) | 26.6% | 37.3% | 75.3% | 42.8% | 60.5% | 41.4% | 54% | 49.9% | 35.6% |
| Brc1ccc2c(c1)c(-c1nc(-c3c[nH]c4ncccc34)cs1)cn2CCCN1CCCCC1 | -47.5% (active) | -47.9% (active) | 1.18% (active) | 32.3% | 48.4% | 63.1% | 6.09% (active) | -64.3% (active) | 52.1% | 13.4% |
| N#C/C(=C\c1ccc(-c2ccc(Br)cc2)o1)c1nc(-c2ccco2)cs1 | 95.6% | 61.4% | 99.8% | 63.4% | -6.53% (active) | 91% | 60.9% | 106% | 100% | 99.8% |
| CC(=O)Nc1cc(F)cc(C(F)(F)F)c1Cl | 101% | 105% | 105% | 96.2% | 98.1% | 106% | 100% | 104% | 88.2% | 96.1% |
| Cn1c(=O)c2c(ncn2CC(=O)Nc2ccc(S(N)(=O)=O)cc2)n(C)c1=O | 105% | 99.9% | 105% | 105% | 108% | 87.8% | 112% | 106% | 101% | 106% |
| NC1=NN=C2N(N)C(=O)c3cnn(-c4ccccc4)c3N2c2nc(-c3ccccc3)cc(-c3ccccc3)c21 | 103% | 93.5% | 102% | 104% | 82.8% | 93.2% | 89% | 116% | 101% | 92.1% |
| COc1cc(-c2cc3ncccc3c3nc(N)c4cccnc4c23)cc(OC)c1OC | 28.3% | 23.2% | 26.9% | 35.7% | 54.3% | 20.5% | 41% | 15.1% | 16.8% | 10.5% |
| C=C1C(=O)O[C@H]2[C@H]1CC/C(COC(=O)NCc1cc3ccccc3[nH]1)=C\CC[C@@]1(C)O[C@@H]21 | -2.88% (active) | -32.8% (active) | 6.1% (active) | 26.2% | -0.221% (active) | 86.7% | -20.5% (active) | -54.4% (active) | 79.3% | 71.4% |
| O=C(/C(=C(\C(=O)c1ccccc1)c1ccccc1)c1ccccc1)c1ccccc1 | 31.6% | 18.7% | 41.6% | 100% | 55.8% | 82.5% | 69% | 40.8% | 76.6% | 45.4% |
